According to PubChem BioAssay (NCATS):
Several values for one entry are separate records, joined by “and”; a condition that tells them apart may be missing. Identical values can stand only once. Inconclusive results are not listed. Activity calls are given as the source filed them. Unless noted, calls come from the whole dose curve; as a rule, active = well fitted curve in the direction sought with a large enough effect; inconclusive = small, poorly fitted or top-dose-only effect, or another doubt; inactive = no such curve, though single readings can be large; an effect the other way counts as inactive or inconclusive.

Tests used:
[1] = Cell Viability - Jurkat (AID 426;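 active = dose-dependent loss of cell ATP signal giving a full or clear fitted curve, ranked by lower potency value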;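 note: potency is the fitted concentration of half-maximal effect; cells exposed to compound for 40 hours at 37 °C before ATP read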); details: qHTS
Summary of the method: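 qHTS, 1536-well; Jurkat E6-1, 5000 cells/well, complete medium; cpd 40 hr, 37 °C; CellTiter-Glo 20 min RT; luminescence. AC50 by Hill fit.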

[2] = Cell Viability - Hek293 (AID 427;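 active = compounds whose dose-response curve shows a full or clear partial loss of cell viability, called from curve shape rather than a numeric limit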;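 note: potency is the fitted concentration of half-maximal effect; cells exposed to compound for 40 hours at 37 °C before reading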); details: qHTS
Summary of the method: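 Luminescent ATP read-out (CellTiter-Glo, 20 min RT) after 40 hr compound exposure at 37 °C in complete medium. Signal normalized to DMSO (basal) and 100 uM tamoxifen (100% inhibition); concentration-response fitted with the standard Hill equation to give AC50.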

[3] = Cell Viability - HepG2 (AID 433; calls by dose curve;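 note: potency is the fitted concentration of half-maximal effect; cells exposed to compound for 40 hours; potency for ATP loss meaning cytotoxicity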); details: qHTS
Summary of the method: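 HepG2 cells, 1500 per well, treated 40 hr at 37 °C in complete medium; viability from intracellular ATP by CellTiter-Glo luminescence. Normalized to DMSO and 100 uM tamoxifen; AC50 from Hill fit of qHTS concentration-response.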

[4] = Cell Viability - HUV-EC-C (AID 542); details: HUV-EC-C endothelial cell viability, qHTS; series mostly up to 92.2 µM;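 note: cells exposed to compound for 40 hours; % is set by controls: 0 for no effect and ±100 for the full control effect; nearly all actives have a fitted effect of over 35% in size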
Summary of the method: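 qHTS cytotoxicity: HUV-EC-C, 1000 cells/well, 5 hr settle, compound 40 hr 37 °C, CellTiter-Glo, luminescence. AC50 via Hill equation.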

[5] = Cell Viability - H-4-II-E (AID 543); details: H-4-II-E rat hepatoma viability; series mostly up to 92.2 µM;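 note: cells exposed to compound for 40 hours; % is set by controls: 0 for no effect and ±100 for the full control effect; nearly all actives have a fitted effect of over 35% in size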
Summary of the method: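 Luminescent ATP signal (CellTiter-Glo) served as the viability read-out, with cytotoxicity seen as a concentration-dependent ATP drop. Cells were treated for 40 hours in complete medium. AC50 values derive from Hill-equation modelling.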

[6] = Cell Viability - SH-SY5Y (AID 544); details: SH-SY5Y neuroblastoma cell viability; series mostly up to 92.2 µM;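 note: cells exposed to compound for 40 hours; nearly all actives have a fitted effect of over 55% in size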
Summary of the method: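 Luminescent ATP read-out (CellTiter-Glo) measures loss of viable SH-SY5Y neuroblastoma cells after 40 hr compound exposure at 37 °C. AC50 values derive from standard Hill modelling of qHTS concentration-response data.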

[7] = Cellular Toxicity (caspase-3) SHSY5Y (AID 657); details: SH-SY5Y caspase-3 activation, DMSO zero, 10 µM staurosporine = 100%; series mostly up to 91.7 µM
Summary of the method: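 SH-SY5Y human neuroblastoma cells, 1500/well, exposed to compound for 16 hours at 37 °C in complete medium. Caspase-3/7 activity read by Caspase-Glo luminescence after 1 hr at room temperature, normalized to DMSO and 10 uM staurosporine; AC50 from Hill fit.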

[8] = Cellular Toxicity (caspase-3) SK-N-SH (AID 661); details: SK-N-SH caspase-3 activation, qHTS, DMSO as zero, staurosporine as full; series mostly up to 91.7 µM
Summary of the method: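 Human neuroblastoma SK-N-SH, 1500 cells/well, 5 hr pre-incubation, then compound 16 hr, 37 °C. Caspase-Glo 3/7 reagent, 1 hr RT, luminescence. Norm. to DMSO/10 uM staurosporine; Hill-fit AC50.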

[9] = Cellular Toxicity (caspase-3) H-4-II-E (AID 663); details: H-4-II-E rat hepatoma; Potency: caspase-3 activation; series mostly up to 92.2 µM;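 note: cells exposed to compound for 16 hr before readout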
Summary of the method: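 Apoptosis induction is scored as increased luminescence from caspase 3/7 substrate cleavage in rat hepatoma H-4-II-E cells exposed to compound for 16 hr. Activity is scaled between DMSO and 100 uM tamoxifen.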

[10] = Cellular Toxicity (caspase-3) N2a (AID 665); details: N2a cells, luminescence, normalized: DMSO 0%, 10 µM staurosporine 100%; series mostly up to 92.2 µM;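 note: compound exposure lasted 16 h at 37 °C before readout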
Summary of the method: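 N2a cells, 1500/well, 5 h settle at 37 °C; cpd 16 h, 37 °C; Caspase-Glo 3/7, 1 h RT; luminescence. Norm: DMSO = 0, 10 uM staurosporine = 100%. AC50, Hill fit.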

[11] = Cellular Toxicity (caspase-3) NIH 3T3 (AID 666); details: NIH 3T3 caspase-3 activation, apoptosis/toxicity, 0% DMSO, 100% is 100 µM tamoxifen; series mostly up to 92.2 µM;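 note: caspase signal read after 16 h compound exposure; 0% = DMSO basal and 100% = 100 µM tamoxifen stimulation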
Summary of the method: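 Luminescence from aminoluciferin released by caspase-3/7 cleavage of a peptide substrate served as read-out. Mouse fibroblast NIH 3T3 cells were exposed to compounds over a concentration range for 16 hours, and AC50 values came from standard Hill modelling.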

[12] = MultiTox-Fluor Cytotoxicity Assay - LYMP1-001 - Dead Cells (AID 946); details: LYMP1-001 lymphoblastoid cells, dead-cell protease fluorescence; series mostly up to 92.2 µM;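 note: 0% = DMSO and 100% = tetraoctylammonium bromide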
Summary of the method: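 AC50 from Hill fit of concentration-response; data normalized to DMSO (basal) and 15 uM tetraoctylammonium bromide (100%). LYMP1-001 lymphoblastoid cells, 2500/well, 16 hr compound at 37 C; dead-cell protease fluorescence, Ex/Em 485/520.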

[13] = Cell Viability - LYMP1-002 - Assay at 16 hr (AID 948); details: LYMP1-002 lymphoblastoid cell viability; series mostly up to 92.2 µM;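 note: 0% = DMSO alone and full effect = 92 µM tetraoctylammonium bromide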
Summary of the method: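 LYMP1-002 human lymphoblastoid cells, 2500/well, were treated with compounds for 16 hr at 37 C in complete medium. Viability was read as intracellular ATP by CellTiter-Glo luminescence, and AC50 was derived from a Hill fit to concentration-response data.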

[14] = Cell Viability - LYMP2-010 (AID 981); details: LYMP2-010 lymphoblastoid cell viability, qHTS; series mostly up to 92.2 µM; note: % is set by controls: 0 for no effect and ±100 for the full control effect; nearly all actives have a fitted effect of over 55% in size
Summary of the method: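 Luminescent ATP signal (CellTiter-Glo) served as the viability read-out. Cells of the human lymphoblastoid line were treated with compound over a concentration range for 24 hours at 37 C, and AC50 values came from Hill-equation modeling.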

[15] = Cell Viability - LYMP2-012 (AID 982); details: LYMP2-012 lymphoblastoid cell viability qHTS; series mostly up to 92.2 µM;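 note: cellular ATP by luciferase luminescence where a drop means cytotoxicity; cells exposed to compound for one day before reading; 0% = DMSO only and full loss = 92 µM tetraoctylammonium bromide; nearly all actives have a fitted effect of over 55% in size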
[16] = Cell Viability - LYMP2-018 (AID 985); details: LYMP2-018 lymphoblastoid cells, viability (qHTS); series mostly up to 92.2 µM;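 note: compound exposure lasted 24 hr at 37 °C; plate controls were DMSO only for no effect and tetraoctylammonium bromide at 92 µM for full effect; nearly all actives have a fitted effect of over 50% in size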
Summary of the method: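 Luminescent ATP signal (CellTiter-Glo, read after 30 min at room temperature) reports viable cells after 24 hr compound treatment at 37 C. Concentration-response data were fitted to the standard Hill equation for AC50.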

[17] = Cell Viability - LYMP2-024 (AID 988); details: LYMP2-024 lymphoblastoid cell viability; series mostly up to 92.2 µM;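 note: plate controls were DMSO only for no effect and 92 µM tetraoctylammonium bromide for full effect; nearly all actives have a fitted effect of over 60% in size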
Summary of the method: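 Steps: seed 2500 cells/well, 5 hr 37 C; add compound, 24 hr 37 C; add CellTiter-Glo, 30 min room temperature; read luminescence. AC50 derived by Hill modelling of concentration-dependent ATP loss.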

[18] = molecular target: Retinoic acid receptor RXR-alpha (Homo sapiens) (UniProt P19793); assay: qHTS assay for small molecule antagonists of retinoid X receptor alpha signaling (AID 588546; active = well fitted inhibition curve with a large enough effect in the signal ratio, with a control signal flat, not every such curve was filed as active; the % refers to the signal ratio;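 note: cells stimulated with 9-cis-retinoic acid as agonist; % is set by controls: 0 for no effect and ±100 for the full control effect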); details: HEK293T RXRa-UAS-bla, beta-lactamase ratio, antagonist mode
Sequence of Retinoic acid receptor RXR-alpha (Homo sapiens) (P19793 whole entry, looked up): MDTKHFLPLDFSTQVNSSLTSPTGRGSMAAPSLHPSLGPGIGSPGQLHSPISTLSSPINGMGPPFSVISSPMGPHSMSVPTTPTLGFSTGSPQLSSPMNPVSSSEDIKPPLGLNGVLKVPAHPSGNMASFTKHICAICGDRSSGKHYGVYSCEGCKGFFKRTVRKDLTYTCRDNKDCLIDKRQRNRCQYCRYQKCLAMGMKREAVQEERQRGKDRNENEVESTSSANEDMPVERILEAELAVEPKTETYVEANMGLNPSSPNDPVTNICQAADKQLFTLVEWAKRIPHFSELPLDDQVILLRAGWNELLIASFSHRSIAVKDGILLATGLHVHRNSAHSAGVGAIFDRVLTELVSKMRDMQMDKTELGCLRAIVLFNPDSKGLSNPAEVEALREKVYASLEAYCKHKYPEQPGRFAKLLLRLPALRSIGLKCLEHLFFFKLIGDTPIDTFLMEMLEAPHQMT
Summary of the method: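 Beta-lactamase reporter inhibition, read as CCF4 fluorescence ratio (ex 405, em 460/530 nm) after 2 h at RT. HEK293T UAS-bla cells, 2500/well, were stimulated with 9-cis-RA at 500 or 100 nM final alongside test compound for 18 h at 37 C.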

[19] = qHTS assay for small molecule agonists of the antioxidant response element (ARE) signaling pathway measured by Nrf2-dependant transcriptional activity - cell viability counter screen (AID 720653; active = well fitted curve in the direction sought with a large enough effect in the repeat runs; an effect the other way counts as inactive or inconclusive; note: % is set by controls: 0 for no effect and ±100 for the full control effect); details: ARE-bla HepG2 viability, CellTiter-Glo ATP luminescence, 16 h; max response: active compounds read low
Summary of the method: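 Cytotoxicity counter screen: intracellular ATP quantified by CellTiter-Glo luminescence in the same ARE-bla HepG2 plates, after 16 h compound exposure and a 2 h beta-lactamase substrate step.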

[20] = qHTS assay for cell viability of the p53RE-bla HCT-116 cell line (AID 743292); details: p53RE-bla HCT-116 viability, ATP luminescence, 16 h; series mostly up to 95 µM; note: % is set by controls: 0 for no effect and ±100 for the full control effect; nearly all actives have a fitted effect of over 55% in size
Summary of the method: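 HCT-116 p53RE-bla cells seeded 4,000/well; 5 h at 37 C; compound (DMSO) added; 16 h at 37 C; CellTiter-Glo added, 30 min RT; luminescence read.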

O=C(O)c1ccccc1C(c1ccc(O)cc1)c1ccc(O)cc1
inactive: Potency [1] > 92 µM | Potency [2] > 92 µM | Potency [3] > 92 µM | outcome [4] | Potency [5] | Potency [6] | outcome [7] | outcome [8] | Potency [9] | outcome [10] | outcome [11] | Potency [12] | Potency [13] | Potency [14] | Potency [15] | Potency [16] | Potency [17] | max response [18] 6.9% and 9.98% | max response [19] -7.19% and 7.52% | Potency [20]

c1ccc2scnc2c1
inactive: Potency [1] > 92 µM | Potency [2] > 92 µM | Potency [3] > 92 µM | outcome [4] | Potency [5] | Potency [6] | outcome [7] | outcome [8] | Potency [9] | outcome [10] | outcome [11] | Potency [12] | Potency [13] | Potency [14] | Potency [15] | Potency [16] | Potency [17] | max response [18] -2.82% | max response [19] -3.11% | Potency [20]

O[C@@H]([C@H](O)[C@@H](O)CBr)[C@@H](O)CBr
inactive: Potency [1] > 92 µM | Potency [2] > 92 µM | Potency [3] > 92 µM | outcome [4] | Potency [5] | Potency [6] | outcome [7] | outcome [8] | Potency [9] | outcome [10] | outcome [11] | Potency [12] | Potency [13] | Potency [14] | Potency [15] | Potency [16] | Potency [17] | max response [18] 12.2% | max response [19] 2.11% | Potency [20]

Cc1ccc(N)c([N+](=O)[O-])c1
inactive: Potency [1] > 92 µM | Potency [2] > 92 µM | Potency [3] > 92 µM | outcome [4] | Potency [5] | Potency [6] | outcome [7] | outcome [8] | Potency [9] | outcome [10] | outcome [11] | Potency [12] | Potency [13] | Potency [14] | Potency [15] | Potency [16] | Potency [17] | max response [18] -0.0872% and -10.2% | max response [19] -14.8% and -1.11% | Potency [20]

COc1ccc2nc(N)sc2c1
inactive: Potency [1] > 92 µM | Potency [2] > 92 µM | Potency [3] > 92 µM | outcome [4] | Potency [5] | Potency [6] | outcome [7] | outcome [8] | Potency [9] | outcome [10] | outcome [11] | Potency [12] | Potency [13] | Potency [14] | Potency [15] | Potency [16] | Potency [17] | max response [18] 1.97% and 2.53% | max response [19] -11.5% and -7.03% | Potency [20]

Cc1ccc([N+](=O)[O-])c(C)c1
inactive: Potency [1] > 92 µM | Potency [2] > 92 µM | Potency [3] > 92 µM | outcome [4] | Potency [5] | Potency [6] | outcome [7] | outcome [8] | Potency [9] | outcome [10] | outcome [11] | Potency [12] | Potency [13] | Potency [14] | Potency [15] | Potency [16] | Potency [17] | max response [18] -1.42% and 0.976% | max response [19] -3.32% and -3.26% | Potency [20]

O=C1c2ccccc2C(=O)C1c1ccc2ccccc2n1
inactive: outcome [4] | Potency [6] | outcome [7] | outcome [8] | Potency [9] | outcome [10] | Potency [12] | Potency [13] | Potency [14] | Potency [15] | Potency [16] | Potency [17] | max response [18] -20% | Potency [20]

CCC(O)OC(O)CC (centres undefined)
inactive: Potency [1] > 92 µM | Potency [2] > 92 µM | Potency [3] > 92 µM | outcome [4] | Potency [5] | Potency [6] | outcome [7] | outcome [8] | Potency [9] | outcome [10] | outcome [11] | Potency [12] | Potency [13] | Potency [14] | Potency [15] | Potency [16] | Potency [17] | max response [18] -3.68% and -1.43% | max response [19] 1.91% [middle of 4 runs] | Potency [20]

COc1c2ccoc2cc2oc(=O)ccc12
inactive: Potency [1] > 92 µM | Potency [2] > 92 µM | Potency [3] > 92 µM | outcome [4] | Potency [5] | Potency [6] | outcome [7] | outcome [8] | Potency [9] | outcome [10] | outcome [11] | Potency [12] | Potency [13] | Potency [14] | Potency [15] | Potency [16] | Potency [17] | max response [18] 23.4% | max response [19] 3.31% | Potency [20]

CCCCCCCCCCCCCCC1CO1 (centres undefined)
inactive: Potency [1] > 92 µM | Potency [2] > 92 µM | Potency [3] > 92 µM | outcome [4] | Potency [5] | Potency [6] | outcome [7] | outcome [8] | Potency [9] | outcome [10] | outcome [11] | Potency [12] | Potency [13] | Potency [14] | Potency [15] | Potency [16] | Potency [17] | max response [18] 5.21% and -18.5% | max response [19] -2.08% and 0.668% | Potency [20]

CCCN(CCC)C(=O)SCC
inactive: Potency [1] > 92 µM | Potency [2] > 92 µM | Potency [3] > 92 µM | outcome [4] | Potency [5] | Potency [6] | outcome [7] | outcome [8] | Potency [9] | outcome [10] | outcome [11] | Potency [12] | Potency [13] | Potency [14] | Potency [15] | Potency [16] | Potency [17] | max response [18] 13.3% and -9.15% | max response [19] -4.11% and 2.96% | Potency [20]
